# Assay results published in PubChem BioAssay.
# “And” between values parts separate entries of the source, which are not always exact repeats. Equal entries are not always repeated. The source made the active and inactive calls.
# Columns and labels:
# [1] = system: Human papillomavirus type 1a protein E7 (residues 44-93); experiment: small molecules binding HPV E7 44-93 – biochemical, small-molecule microarray, residues 44-93, 635 nm fluorescence, primary screen (AID 1108); conditions: fluorescence 635 nm, higher = more signal;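 also: E7 fragment applied at 1 µg/mL in TBST for 1 h at 4 C; score combines spot fluorescence with its signal to noise ratio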
# [2] = hepatitis C replication reporter changes, two-sided – Huh7 cells, luciferase reporter, HCV replication inhibitor project, primary screen (AID 1109); conditions: Huh7 HCV replicon luciferase reporter, 48 h; higher = more signal;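 also: huh7 hepatoma cells harbouring a luciferase neomycin HCV replicon reporter; luciferase luminescence as measure of HCV replicon replication; test concentration not given here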
# [3] = molecular target: Left-right determination factor 2 (Homo sapiens) (UniProt O00292); experiment: small molecules binding LEFTY2 protein – biochemical, small-molecule microarray, 635 nm fluorescence scan, primary screen (AID 1110); conditions: higher = more signal
# [4] = molecular target: Calmodulin-1 (Homo sapiens) (UniProt P0DP23); experiment: small molecules binding calmodulin-1 with EGTA – biochemical, small-molecule microarray, Cy5-labelled CALM1, profiling panel (AID 1111); conditions: Cy5-CALM1 binding fluorescence, higher = more signal;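 also: labelled calmodulin applied in Tris saline Tween buffer holding calcium plus EGTA and DTT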
# [5] = molecular target: Calmodulin-1 (Homo sapiens) (UniProt P0DP23); experiment: small molecules binding Ca-loaded calmodulin-1 – biochemical, small-molecule microarray, Cy5-labelled CALM1, plus calcium, artefact control for SMM control-protein annotation, profiling panel (AID 1112); conditions: Cy5-CALM1 binding fluorescence, higher = more signal;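 also: score merges spot fluorescence with signal to noise from triplicate slides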
# [6] = probe aWnt5a binding to arrayed compounds – biochemical, biotinylated probe, 635/667 nm fluorescence, primary screen (AID 1113); conditions: higher = more signal; small-molecule microarray, probe aWnt5a, fluorescence unless noted;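 also: score merges 667 nm fluorescence intensity with signal-to-noise per printed feature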
# [7] = probe aShh binding to arrayed compounds – biochemical, biotinylated probe, 635/667 nm fluorescence, primary screen (AID 1114); conditions: higher = more signal; small-molecule microarray, probe aShh, fluorescence unless noted;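 also: probe is biotin-labelled aShh protein from a stem cell growth factor screen; measures binding of labelled protein to compounds printed on the slide; score merges feature fluorescence at 667 nm with signal-to-noise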
# [8] = probe aNog binding to arrayed compounds – biochemical, biotinylated probe, 635/667 nm fluorescence, primary screen (AID 1115); conditions: higher = more signal; small-molecule microarray, probe aNog, fluorescence unless noted;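 also: probe is biotinylated aNog protein used at 0.15 µg/mL for 1 h at 4 C; z-score combines 667 nm fluorescence of each spot with its signal to noise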
# [9] = molecular target: Torsin-1A-interacting protein 1 (Homo sapiens) (UniProt Q5JTV8); experiment: compound microarray binding of lysate hLAP1 – cell lysate, small-molecule microarray, COS7 lysate, 635/667 nm fluorescence, primary screen (AID 1116); conditions: 635 nm fluorescence, higher = more signal
# [10] = molecular target: Alpha-bungarotoxin (Bungarus multicinctus) (UniProt P60615); experiment: compounds binding labelled alpha-BTX control protein – biochemical, small-molecule microarray, Alexa647 label, 635/667 nm fluorescence, artefact control for SMM control protein annotation, profiling panel (AID 1117); conditions: alpha-BTX-A647 binding fluorescence, higher = more signal
# Albumin (Bos taurus) = Albumin (Bos taurus) (UniProt P02769); experiment: compounds binding labelled BSA control protein – biochemical, small-molecule microarray, Alexa647 label, 635/667 nm fluorescence, artefact control for SMM control protein annotation, profiling panel (AID 1118); conditions: BSA-A647 binding, fluorescence 635 nm, higher = more signal;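 also: score merges 667 nm emission intensity and signal-to-noise per printed compound spot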
# [11] = probe aXIP binding to arrayed compounds – biochemical, NeuroSMM set, 635/667 nm fluorescence, primary screen (AID 1119); conditions: small-molecule microarray; higher = more signal, called active from +8 up or from −8 down unless noted;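 also: probe is the protein aXip251-270 applied at 1 µg/mL to compound-printed slides; binding of probe to printed compounds measured as 667 nm fluorescence plus signal to noise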
# [12] = probe aNOTCH3 binding on compound microarray – biochemical, small-molecule microarray, 635/667 nm fluorescence, primary screen (AID 1120); conditions: higher = more signal; small-molecule microarray, probe aNOTCH3, fluorescence unless noted;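 also: probe is a biotin-tagged antibody raised against NOTCH3 rather than NOTCH3 protein; score merges spot fluorescence near 667 nm with spot signal to noise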
# [13] = probe aNOTCH2 binding on compound microarray – biochemical, small-molecule microarray, 635/667 nm fluorescence, primary screen (AID 1121); conditions: higher = more signal; small-molecule microarray, probe aNOTCH2, fluorescence unless noted;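 also: score merges feature fluorescence read at 667 nm with its signal to noise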
# [14] = molecular target: Carbonic anhydrase 2 (Homo sapiens) (UniProt P00918); experiment: compounds binding carbonic anhydrase 2 – biochemical, small-molecule microarray, Alexa647-labelled CAII, profiling panel (AID 1122); conditions: CAII-A647 binding fluorescence, higher = more signal
# [15] = COS7 lysate on small-molecule microarray, probe aHis, 635 nm (AID 1123); conditions: higher = more signal; small-molecule microarray, COS7 cell lysate, probe aHis, fluorescence unless noted;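 also: z-score combines 667nm fluorescence intensity with signal-to-noise per printed compound spot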
# [16] = probe aLAP1 signal on lysate-treated microarray – cell lysate, small-molecule microarray, COS7 lysate, primary screen (AID 1124); conditions: higher = more signal; small-molecule microarray, COS7 cell lysate, probe aLAP1, fluorescence unless noted;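 also: lysate comes from COS7 cells expressing LAP1 and is applied at 0.3 µg/mL; score merges spot fluorescence near 667 nm with signal-to-noise over triplicate slides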
# Sam68 (KHDRBS1) = experiment: compounds binding KHDRBS1 protein – biochemical, small-molecule microarray, 635 nm fluorescence, primary screen (AID 1125); conditions: higher = more signal;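 also: score merges 667 nm channel intensity with signal to noise over triplicate slides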
# [17] = system: Chordin-like protein 2 (CHRDL2); experiment: compounds binding chordin-like 2 – biochemical, small-molecule microarray, 635 nm fluorescence, primary screen (AID 1126); conditions: fluorescence 635 nm, higher = more signal;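 also: printed compound slides probed with Chrdl2 protein at 4 µg/mL for 1 h at 4 C; score merges 667 nm emission intensity with signal to noise over three replicate slides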
# [18] = molecular target: Concanavalin-A (Canavalia ensiformis) (UniProt P02866); experiment: compounds binding concanavalin A lectin – biochemical, small-molecule microarray, Alexa647 label, 635 nm, artefact control for SMM control protein annotation, primary screen (AID 1127); conditions: ConA-A647 binding fluorescence, higher = more signal;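 also: z combines 667 nm emission intensity with signal-to-noise across three replicate slides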
# Chain of Concanavalin-A (Canavalia ensiformis) (P02866 whole entry, looked up): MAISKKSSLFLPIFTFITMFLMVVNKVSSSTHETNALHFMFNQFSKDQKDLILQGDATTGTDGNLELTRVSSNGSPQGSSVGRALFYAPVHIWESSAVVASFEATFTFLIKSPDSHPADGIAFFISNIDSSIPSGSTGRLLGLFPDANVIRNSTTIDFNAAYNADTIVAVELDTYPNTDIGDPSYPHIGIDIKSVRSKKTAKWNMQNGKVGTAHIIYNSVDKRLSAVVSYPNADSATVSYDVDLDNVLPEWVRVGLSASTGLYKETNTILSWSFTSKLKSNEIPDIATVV
# Chain of Albumin (Bos taurus) (P02769 whole entry, looked up): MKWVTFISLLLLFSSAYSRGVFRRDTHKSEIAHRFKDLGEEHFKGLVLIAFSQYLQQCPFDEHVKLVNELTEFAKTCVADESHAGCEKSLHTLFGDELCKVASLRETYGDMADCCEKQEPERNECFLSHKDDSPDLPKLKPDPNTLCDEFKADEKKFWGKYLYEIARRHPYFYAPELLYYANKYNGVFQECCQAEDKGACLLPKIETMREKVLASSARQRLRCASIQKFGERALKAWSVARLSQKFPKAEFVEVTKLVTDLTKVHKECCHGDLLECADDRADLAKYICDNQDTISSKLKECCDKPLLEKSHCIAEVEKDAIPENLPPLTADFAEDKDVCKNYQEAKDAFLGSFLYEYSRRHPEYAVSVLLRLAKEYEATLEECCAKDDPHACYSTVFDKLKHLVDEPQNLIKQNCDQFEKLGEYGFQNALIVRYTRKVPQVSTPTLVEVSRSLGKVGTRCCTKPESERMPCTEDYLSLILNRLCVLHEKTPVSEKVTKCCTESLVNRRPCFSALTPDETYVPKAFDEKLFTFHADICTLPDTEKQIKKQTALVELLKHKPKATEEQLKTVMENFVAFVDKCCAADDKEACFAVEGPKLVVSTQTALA
# Chain of Left-right determination factor 2 (Homo sapiens) (O00292 whole entry, looked up): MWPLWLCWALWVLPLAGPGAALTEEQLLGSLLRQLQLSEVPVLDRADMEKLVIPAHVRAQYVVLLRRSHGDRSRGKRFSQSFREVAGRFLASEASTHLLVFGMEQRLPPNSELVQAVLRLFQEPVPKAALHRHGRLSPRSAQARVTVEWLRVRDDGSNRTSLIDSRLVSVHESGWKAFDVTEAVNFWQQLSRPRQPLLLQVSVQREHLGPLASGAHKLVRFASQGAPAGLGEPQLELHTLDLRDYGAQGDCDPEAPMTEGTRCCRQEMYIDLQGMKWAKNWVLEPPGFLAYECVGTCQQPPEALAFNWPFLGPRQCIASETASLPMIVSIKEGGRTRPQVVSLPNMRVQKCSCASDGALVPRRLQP
# Chain of Torsin-1A-interacting protein 1 (Homo sapiens) (Q5JTV8 whole entry, looked up): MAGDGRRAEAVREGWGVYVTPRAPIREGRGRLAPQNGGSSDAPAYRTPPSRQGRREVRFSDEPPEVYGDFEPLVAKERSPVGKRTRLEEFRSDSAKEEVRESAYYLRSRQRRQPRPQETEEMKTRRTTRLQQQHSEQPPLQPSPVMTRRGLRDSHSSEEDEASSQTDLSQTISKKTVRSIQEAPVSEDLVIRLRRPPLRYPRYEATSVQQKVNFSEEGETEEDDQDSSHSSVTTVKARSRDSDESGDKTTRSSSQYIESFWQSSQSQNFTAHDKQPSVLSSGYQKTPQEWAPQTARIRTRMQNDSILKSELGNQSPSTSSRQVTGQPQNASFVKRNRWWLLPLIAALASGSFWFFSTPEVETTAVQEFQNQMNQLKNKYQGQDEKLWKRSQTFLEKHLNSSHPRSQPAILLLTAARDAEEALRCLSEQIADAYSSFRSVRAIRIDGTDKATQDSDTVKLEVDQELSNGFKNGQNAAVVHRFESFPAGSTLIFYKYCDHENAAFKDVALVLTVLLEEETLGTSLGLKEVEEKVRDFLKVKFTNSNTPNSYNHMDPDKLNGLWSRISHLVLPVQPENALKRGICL
# Chain of Alpha-bungarotoxin (Bungarus multicinctus) (P60615 whole entry, looked up): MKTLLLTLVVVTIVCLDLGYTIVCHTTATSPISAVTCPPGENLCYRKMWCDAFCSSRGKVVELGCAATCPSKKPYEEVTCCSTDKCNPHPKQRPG
Compound,composite z-score [1],z-score [2],composite z-score [3],composite z-score [4],composite z-score [5],composite z-score [6],composite z-score [7],composite z-score [8],composite z-score [9],composite z-score [10],composite z-score (Albumin (Bos taurus)),composite Z-score [11],composite z-score [12],composite z-score [13],composite z-score [14],composite z-score [15],composite z-score [16],composite z-score (Sam68 (KHDRBS1)),composite z-score [17],composite z-score [18]
CCCc1cc2c(n1Cc1cccc(Cl)c1)C(C)C1CN(C(=O)c3ccccc3)C(C)(C(=O)OC)C21 (stereo not given),0.226,-2.24,-0.587,2.18,1.37,-0.0445,0.261,1.71,2.22,0.818,1.01,-0.244 (inactive),0.0372,0.0293,0.797,2.68,0.719,0.958,-1.94,0.298
COC(=O)[C@H]1C(=O)c2ccccc2O[C@@](C(=O)OC)(c2ccccc2)[C@@H]1c1ccccc1,-0.853,-0.424,0.104,-0.558,-0.268,-0.0519,-0.352,-0.367,-0.271,-0.579,-0.764,0.181 (inactive),-0.27,-0.125,-0.466,-0.583,-0.129,-0.988,-0.0221,-0.0286
CCCC[C@@H]1C[C@H]1[C@@H](NP(=O)(c1ccccc1)c1ccccc1)c1ccc(Cl)cc1,-1.21,-0.657,-1.67,1.14,1.32,0.0403,0.254,0.633,-0.314,-0.0059,0.708,0.198 (inactive),0.092,-0.0684,0.307,0.807,-0.162,-0.331,-0.226,0.302
CN1CCc2nc(CO)c(CO)cc2C1,0.22,-0.365,0.357,-0.192,-0.657,-0.117,-0.138,-0.104,-0.115,-0.0299,0.372,0.396 (inactive),0.133,-0.115,0.2,0.121,-0.13,0.132,0.476,-0.446
CCCc1cc2c(n1Cc1ccco1)C(C)C1CN(C(=O)c3ccccc3)C(C)(C(=O)OC)C21 (stereo not given),0.0223,-1.28,0.392,1.9,0.425,0.117,0.239,1.65,1.4,0.899,0.953,0.829 (inactive),0.247,0.374,0.744,0.747,0.859,0.878,0.515,0.851
COC(=O)NCC=Cc1nc(CCC=CC(=O)O[C@H]2CC3CC(=O)O[C@@H](C=CCC(C)C)C[C@@H]4CC[C@H](C)[C@@H](C[C@@H](OC)C[C@H](C2)O3)O4)co1,-1.78,-3.46,-0.107,-0.421,-0.409,-0.179,-0.345,-0.0784,0.231,-0.684,-0.27,0.0506 (inactive),-0.095,-0.14,-0.303,-0.263,0.411,-1.03,-0.647,-1.63
COC(=O)[C@@]1(Cc2ccccc2)[C@H]2c3cc(C(=O)N(C)C)n(C)c3C[C@H]2CN1C(=O)c1ccccc1,-1.91,-1.42,-0.611,1.96,0.514,-0.107,0.214,1.65,2.25,0.0882,0.958,-0.183 (inactive),0.165,0.111,0.839,3.26,1.29,-0.299,-0.652,0.396
COC(=O)[C@@]1(Cc2ccc(F)cc2)[C@H]2c3cc(C(=O)N(C)C)[nH]c3C[C@H]2CN1C(=O)c1ccccc1,0.717,-0.0885,-0.193,0.366,-0.0836,0.0151 [setting not given],-0.343 [setting not given],0.519 [setting not given],0.125,0.125,0.659,0.495 [setting not given] (inactive),-0.0414 [setting not given],-0.0763 [setting not given],0.777,0.694 [setting not given],0.18 [setting not given],0.361,-0.268,0.419
CCOC(=O)[C@H]1CC=C2C(=O)Oc3ccc(Br)cc3[C@@H]21,0.891,-3.69,-1.91,1.27,0.0172,-0.0118,0.151,0.884,0.501,1.65,-0.104,0.35 (inactive),-0.245,-0.0896,0.663,1.95,0.328,0.893,-1.24,1.13
c1ccc(-c2cc3c(nc2-c2ccccc2)CCNC3)cc1,-0.903,-1.32,0.0196,-0.198,-0.0533,-0.184,-0.0626,0.0459,-0.19,0.913,0.525,-0.369 (inactive),0.103,-0.131,-0.301,-0.323,-0.171,-0.653,0.12,-0.269
OCc1ccc(C2=CC(C3CC3)N(Cc3sc4ccccc4c3Cl)CC2)cc1 (stereo not given),0.794,-1.68,0.401,0.0976,-0.481,-0.103,-0.0146,-0.0662,0.781,1.44,-0.0477,0.565 (inactive),-0.0932,-0.133,0.306,0.88,0.434,1.07,0.529,0.948
CC1N(P(=O)(c2ccccc2)c2ccccc2)CC(O)(c2ccccc2)CC12CC2 (stereo not given),1.36 and 0.0155,-0.421 and -1.5,-1.22 and 0.326,-0.0346 and 1.63,0.595 and 1.02,0.151 and -0.131,0.535 and 0.377,0.915 and 1.68,1.23 and 1.28,-0.914 and -0.0679,0.728 and 0.608,0.311 (inactive) and 0.617 (inactive),-0.136 and 0.15,0.148 and 0.256,0.596 and 0.631,3.25 and 2.52,0.934 and 0.881,0.723 and -0.577,-0.665 and -0.801,-0.358 and -0.0278
CN1CCC(c2ccc(CO)cc2)=CC1c1cccs1 (stereo not given),-0.895,1.05,-0.0469,-0.0348,-0.556,-0.0685,-0.0769,-0.216,0.238,0.945,-0.105,0.204 (inactive),0.956,-0.14,0.737,-0.563,0.179,-1.28,1.35,0.199
CCCc1cc2c(n1CCO)C(C)C1CN(C(=O)c3ccccc3)C(C)(C(=O)OC)C21 (stereo not given),-0.202,-1.27,-0.258,2.45,1.06,0.353,0.0545,1.85,2.26,2.61,0.979,0.43 (inactive),1.25,0.424,0.843,3.26,1.09,0.563,-1.23,1.11
CCCc1cc2c(n1Cc1ccc(C)cc1)C(C)C1CN(C(=O)c3ccccc3)C(C)(C(=O)OC)C21 (stereo not given),0.294,-1.33,-0.472,2.63,1.31,0.417,0.769,1,2.25,1.9,0.864,1.3 (inactive),0.773,1.03,0.803,2.02,1.45,0.52,-0.809,0.453
C=C(CC1(C(C)NP(=O)(c2ccccc2)c2ccccc2)CC1)c1ccccc1 (stereo not given),1.48,-1.52,-0.867,0.962,0.945,0.23,0.128,0.804,1.32,0.468,0.314,-0.589 (inactive),0.143,0.038,0.596,3.14,0.425,1.18,-0.0819,0.711
